Screening results from PubChem BioAssay.
This is a sample that favours compounds with a hit; in the whole collection about 6.8% have one here.
Cy5 interf NS3h = enhances or quenches Cy5 fluorescence in NS3h assay | Cy5-dT15 DNA with NS3h, fluorescence interference; actives lie on both sides; signal over control mean, under 1 quenches | fluorescence interference ratio at 100 µM | 16,000 compounds, 6% hits;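 active = compound fluorescence over control fluorescence at most 0.8, a quencher, or at least a set upper limit, an enhancer; inactive = ratio between 0.8 and the set upper limit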
NS3h inh CB = blocks HCV NS3 helicase binding to DNA; NS3h Cy5-dT15 DNA binding, fluorescence polarization; AID 687043; 16,000 compounds, 1.6% hits; inhibition, % at 100 µM;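 active = inhibition above the average over every tested compound plus 3 SD, cut at about 40% in these data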
Numbers without * were called inactive.

SMILES | Cy5 interf NS3h | NS3h inh CB
CC(=O)Nc1ccc(Oc2ccc(C(=O)O)c(C(=O)O)c2)cc1 | 1.02 | 1.2
O=C1C=CC(=NS(=O)(=O)c2cc(Cl)ccc2Cl)C=C1 | 0.923 | 11.9
COc1ccc(CC(=O)Nc2ccc(Cl)cc2)cc1OC | 0.901 | 3.3
O=C(COc1ccccc1)C(=C(O)c1ccccc1)c1nc2ccccc2[nH]1 | 1.36* | -23.0
Cc1ccc(C(O)=C2C(=O)C(=O)N(c3ccc(O)cc3)C2c2ccc(F)cc2)cc1 (stereo not drawn) | 1.01 | -11.8
O=C(Nc1ccc(Cl)cc1Cl)c1ccc(I)cc1 | 0.938 | 15.2
COc1ccc(S(=O)(=O)N(CCc2ccccc2)CC(=O)Nc2ccc(Br)cc2)cc1OC | 1.03 | 10.9
COC(=O)c1cnn2c(C(F)(F)F)cc(-c3ccccc3)nc12 | 1.03 | 9.7
CC(=O)Nc1ccc(NC(=S)NC(NC(=O)c2ccc(C)cc2)C(Cl)(Cl)Cl)cc1 (stereo not drawn) | 0.672* | 5.9
COC(=O)/C=C1\Nc2cc([N+](=O)[O-])ccc2NC1=O | 0.724* | 11.6
O=C(O)CCCN1C(=O)C(=O)C(=C(O)c2ccc(Cl)cc2)C1c1ccccc1 (stereo not drawn) | 1.11 | 31.4
COc1ccc(/C=C(\C#N)c2nn(-c3ccccc3)c(N)c2C#N)cc1[N+](=O)[O-] | 0.791* | -29.9
COc1cc(/C=C2/C(=O)N(c3ccccc3)N=C2C)cc(I)c1O | 0.694* | 16.8
CCOc1cc(C(=O)Nc2ccc(F)cc2)cc(OCC)c1OCC | 0.705* | 16.8
O=S(=O)(c1ccccc1C(O)(c1ccccc1)c1ccccc1)c1ccccc1C(O)(c1ccccc1)c1ccccc1 | 0.765* | 5.9
O=C(O)CC(C(=O)O)c1c[nH]c2ccccc12 (stereo not drawn) | 1.06 | -5.2
COc1ccc(S(=O)(=O)N2CCN(C(=O)c3cccs3)CC2)cc1 | 0.685* | 0.3
Cc1c(OCC(=O)c2ccccc2)ccc2c1oc(=O)c1ccccc12 | 0.978 | 14.2
O=C1c2ccccc2C(=O)N1CC=C(Cl)Cl | 0.98 | 1.3
O=C(CSc1cc(Cl)ccc1Cl)Nc1cccc(C(F)(F)F)c1 | 0.895 | -4.2
O=C1NC(=S)N(c2ccccc2)C(=O)/C1=C/c1ccc(Br)cc1 | 0.955 | -3.7
O=C1N=c2ccccc2=C1c1sc(Nc2ccc(O)cc2)nc1O | 0.631* | 11.1
Cc1cc(Cl)c2cc(C(=O)O)ccc2n1 | 0.986 | 2.2
O=C(/C=C/c1ccco1)Nc1cc(Cl)ccc1C(=O)O | 0.9 | 62.8*
CC1=NN(c2ccc(C)c(Cl)c2)C(=O)C1 | 0.718* | -8.6
SMILES | Cy5 interf NS3h | NS3h inh CB
CC(NC(=O)NC(=O)c1cccc([N+](=O)[O-])c1)C1CC1 (stereo not drawn) | 0.641* | 9.6
Clc1ccccc1Cc1noc(-c2ccccc2Cl)n1 | 0.918 | 2.2
CCOC(=O)COc1ccc2cc(-c3nc4ccccc4[nH]3)c(=O)oc2c1 | 1.01 | -7.6
Cc1ccc(NC(=O)N(Cc2ccccc2)C(C)C2CC2)cc1 (stereo not drawn) | 0.595* | 9.6
CNC(=O)c1c(-c2ccccc2)oc2ccc(O)cc12 | 0.914 | 18.1
CC(=O)NC1=C(N(C)C)C(=O)c2ccccc2C1=O | 0.909 | -21.2
COc1ccc2oc(=O)c(C(=O)Nc3ccccc3C(=O)O)cc2c1 | 0.992 | 0.0
COc1ccc(NC(=O)CN(c2ccc(OC)cc2OC)S(=O)(=O)c2ccc(C)cc2)c(OC)c1 | 1.01 | 8.2
Cc1cc(C)cc(NC(=O)CN(c2cccc(C(F)(F)F)c2)S(C)(=O)=O)c1 | 0.953 | 11.9
COC(=O)c1ccccc1-c1ccc(/C=C2\C(=O)NN(c3ccccc3)C2=O)o1 | 0.81 | 12.4
CCN(CC)C(N)=Nc1nc(C)cc(C)n1 | 1.01 | -15.3
O=C(NCCOc1ccccc1Cl)c1cccc2ccccc12 | 0.984 | 29.9
CCOC(=O)/C(C#N)=C\c1ccc(-c2ccc(Cl)cc2)o1 | 1.11 | 8.4
Cc1ccc(NC(=O)C2CC(=O)N(c3ccc(Br)cc3)C2)cc1Cl (stereo not drawn) | 1.01 | 19.9
CN(C)c1cccc(C(=O)N2CCc3ccccc3C2)c1 | 0.962 | 3.2
O=C1NC(=O)N(c2ccc(Cl)cc2)C(=O)/C1=C/c1cccs1 | 1.01 | 8.2
CCCC(C)NC(=O)c1ccc([N+](=O)[O-])cc1 (stereo not drawn) | 1.02 | 3.1
CCc1ccc(NC(=O)CSc2nnc(-c3ccco3)n2-c2ccccc2)cc1 | 0.803* | -4.5
COc1cc(/C=C2/SC(=S)NC2=O)ccc1OCc1ccc(I)cc1 | 1.07 | 13.9
COc1ccc2c(c1[N+](=O)[O-])CCC/C2=N\OC(=O)c1cccc2ccccc12 | 1.01 | 0.3
Clc1ccc(CN2CCN(/N=C\c3ccc(Cl)c(Cl)c3)CC2)cc1 | 0.923 | 13.0
Cc1cccc(NC(=O)CSc2nc3ccc(C)cc3[nH]2)c1 | 0.654* | 16.1
CC1=NN(c2ccc(Cl)c(C(=O)O)c2)C(=O)/C1=C\c1ccc(-c2cccc([N+](=O)[O-])c2)o1 | 0.889 | 1.7
COc1ccc(/C(N)=N\OC(=O)c2cccc([N+](=O)[O-])c2C)cc1OC | 1.02 | 3.1
COCC(O)CN1CCN(c2ccc([N+](=O)[O-])cc2Cl)CC1 (stereo not drawn) | 0.993 | -13.0
SMILES | Cy5 interf NS3h | NS3h inh CB
O=C1/C(=C\c2ccc([N+](=O)[O-])cc2)SC(=S)N1c1cccc(C(F)(F)F)c1 | 1.07 | -3.7
O=C1N/C(=N/N=C\c2ccccc2)S/C1=C\c1ccccc1 | 1.11 | -13.9
COC(=NS(=O)(=O)c1ccc(Cl)cc1)c1ccccc1 | 1.03 | 4.1
O=[N+]([O-])c1ccc(C=Nc2ccc(Cl)c([N+](=O)[O-])c2)s1 | 0.947 | -3.4
Cn1c(-n2c(CCCN3C(=O)c4ccccc4C3=O)nc3ccccc3c2=O)nc2ccccc21 | 0.674* | 11.5
CCCOc1ccc(C2C3=C(CC(C)(C)CC3=O)OC3=C2C(=O)CC(C)(C)C3)cc1OCC | 0.784* | 8.8
Nc1nonc1-n1nnc(CN2CCCCCC2)c1CN1CCCCCC1 | 1.22* | 3.1
COc1cc(/C=C2\C=C(c3ccc(C)cc3)OC2=O)ccc1OC(C)=O | 0.961 | -1.8
CC(=O)c1ccc(NC(=O)c2ccc3c(c2)OCCO3)cc1 | 0.969 | -4.1
Cc1ccc(NC(=O)c2ccco2)cc1NC(=O)c1ccccc1 | 0.78* | 8.7
CC(Oc1ccccc1)C(=O)Nc1ccc(I)cc1 (stereo not drawn) | 1.01 | 16.2
CCOc1ccccc1N(CC(=O)N1CCCC1)S(=O)(=O)c1ccccc1 | 1 | -1.6
COc1ccc(N2C(=O)CC(Cc3ccccc3OC)C2=O)cc1 (stereo not drawn) | 0.996 | 4.1
COc1ccc(C2CC(C(F)(F)F)n3ncc(C(=O)Nc4cc(Cl)ccc4O)c3N2)cc1OC (stereo not drawn) | 0.995 | 5.7
C/C(=N/N=C\c1cccc([N+](=O)[O-])c1)C1C(=O)c2ccccc2C1=O | 0.622* | 8.7
CCOc1cc(C=C2C(=O)NC(=S)NC2=O)ccc1OCCOc1ccccc1OC | 0.938 | 14.7
COc1ccccc1C(=O)O/N=C1\CCCc2c1ccc(OC)c2[N+](=O)[O-] | 0.741* | 21.7
CCOc1ccc(C2=C/C(=C/c3ccc(OC)cc3)C(=O)O2)cc1 | 1.05 | 9.4
O=[N+]([O-])c1ccc(N2CCOCC2)cc1NCCc1ccccc1 | 0.667* | 30.3
